This is an account of results in PubChem BioAssay AID1159506 (National Center for Advancing Translational Sciences (NCATS), 2015).

In all, about 59,000 sequences were measured (the read-out: median about -0.00055, lowest 2% from about -2 on). Many of the other results were omitted from the sample, so the lowest values are more common in it than they were.

A short description of this experiment: Identification of proteins required for the processing of the EWS-FLI1 nascent transcript.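 Note: robust z of luciferase light less the median z of siRNAs with the same seed.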 The note with it: TC32 Ewing sarcoma NR0B1-luc vs CMV-luc (EWS-FLI1 target promoter against control promoter), 48 h; screened at 20 nM (by protocol). The protocol: Ewing sarcoma (ES) cells depend on the EWS-FLI1 fusion transcription factor for cell survival. Using an assay of EWS-FLI1 activity and genome-wide siRNA screening we have identified proteins required for the processing of the EWS-FLI1 nascent transcript. Parallel genome-wide siRNA-mediated RNAi screens were conducted in Ewing sarcoma TC32 cell lines expressing a luciferase (luc) reporter protein driven by either the promoter of the EWS-FLI1 target gene NR0B1 (TC32-NR0B1-luc) or the CMV promoter (TC32-CMV-luc). Luciferase activity was assessed 48 hours post siRNA-transfection.
Twenty microl of serum-free media containing Lipofectamine RNAiMax (0.05 microl) was added to wells containing siRNA (0.8 pmol). Lipid and siRNA were allowed to complex for 45 min at ambient temperature before addition of 600 cells in RPMI-1640, 20% FBS to yield final transfection mixtures containing 20 nM siRNA in RPMI-1640, 10% FBS. Luciferase expression was measured using OneGlo (Promega, Madison, WI). The genome-wide screening campaign was conducted using Ambion's human genome library version 4.1 (Ambion, Austin TX). This library targets approximately 21000 human genes, three siRNAs per gene. Each siRNA is arrayed in an individual well of a 384-well plate. Parallel transfections were conducted in TC32-NR0B1-luc and TC32-CMV-luc cell lines and luciferase expression (OneGlo, Promega) was assayed 48 h later on a PerkinElmer Envision 2104 Multilabel plate reader (PerkinElmer, Waltham, MA). Qiagen's AllStars Negative control was incorporated on all screening plates for normalization (16 wells per plate). Qiagen, Germantown, MDsiGL4 was incorporated as a positive transfection control (16 wells per plate) on all plates. […] The raw luciferase data for the NR0B1- and CMV-luc screens were normalized and z-score-MAD transformed using standard methods (Chung et al., 2008). The miRNA-like seed sequence of every siRNA was determined and the median z-score for all siRNA sequences with the same seed sequence was calculated. This z-score was subtracted from the z-score associated with each siRNA with that seed sequence to generate a seed-adjusted z-score value (Z) that was used when the results for the three siRNAs corresponding to each gene were compared (Marine et al., 2012)
For UGCUAAAAUAGUCGCAUCC against LOC727919, the seed-corrected z-score turned out to be -0.265.

Turning to AUGGUGAAGACGUAGUUGC against CACNA1H, the seed-corrected z-score stood at -1.21.

The sequence UGUUGUAGCACUCCAACGC against PRKDC gave a seed-corrected z-score of -4.34.

In the case of UACUAUGUCUUCAAGAUCC against CD99L2, the seed-corrected z-score worked out at 0.481.

As to UCACUGUGCAUUUCUCCAC against GUCD1, the seed-corrected z-score amounted to 0.93.

On to UUAUUUCUCAGCUCGUUGG against STX6, for which the seed-corrected z-score is -2.43.

On to UCGUUUACAAACAUGAGUC against MPDZ, for which the seed-corrected z-score was 0.35.

Sequence UACUCGAAGAUUUCCGUCC against SEC16B gave a seed-corrected z-score of -0.242.

As for UGAUGUCUACAAUAUCACC against RPL21P20, the seed-corrected z-score is -2.36.

As for UCGCGGAUCUCCUUUGUGG against HMGN2P18, the seed-corrected z-score was -0.51.

For the sequence UUCUUGAAAUCCAACCACC against ACSM6, the seed-corrected z-score came out at 0.592.

In turn, UGGAGAGUAUGGGUAGUCG against CDC34 gave a seed-corrected z-score of -1.87.

Take UCAUAGUGCAGGUAGAGCC against TRIM50: the seed-corrected z-score was -0.491.

UGUUGUAGGAAUAGCCUGG against PITX2 displayed a seed-corrected z-score of -2.28.

For the sequence UUCAUCUCCACAAUCACCG against MAG, the seed-corrected z-score is -0.753.

UUUCCUCUAGGAAGCAUCU against TRIM17: the seed-corrected z-score amounted to 0.172.

Sequence UACUCUAUCCGCUGUGCCC against RCC2 had a seed-corrected z-score of -0.853.

On to AAACUGACCAUUCACUACC against DCAF12, for which the seed-corrected z-score was -10.7.

In the case of UUUUCUCUCGUAUUAAUUG against GSDMB, the seed-corrected z-score is 0.329.

In turn, AACAUAACAGUUGAAGUGA against TMEM244 showed a seed-corrected z-score of -0.604.

Turning to CACCAGGAUGGUUUGGUUG against BRICD5, the seed-corrected z-score is 1.06.

UGAAGUACACCUUAAAGCC against SCN4A: the seed-corrected z-score was 0.557.

In the case of UAGUAUCAAAUAUCCAGAC against TMEM60, the seed-corrected z-score was 0.0266.

Consider UCCUGCUUCCGGAAUAUCU against PNMA2, for which the seed-corrected z-score is -2.12.

In the case of ACUAAUACUAAAUUCAACC against CSDE1, the seed-corrected z-score stood at 1.52.

UCUUCUCGAACAGAGGUCG against F2 registered a seed-corrected z-score of -0.0868.

UGUCAAGUCGGGUUCACCC against CCDC97 yielded a seed-corrected z-score of -0.229.

In turn, ACUCGAAGCAUCUCGAUGG against HAS3 displayed a seed-corrected z-score of -0.313.

Sequence UACAUUGUAGCAGAUGUUG against ACSS2 had a seed-corrected z-score of -0.36.

Regarding AAGGGUAUUGGGAUUGAGC against MAP3K13, the seed-corrected z-score was 0.023.

UUGGGAUAAUGAUUGUUAC against OR10AG1: the seed-corrected z-score was -0.676.

For the sequence AUCUGAUCCAUAUUCUCCC against DIEXF, the seed-corrected z-score came out at 0.628.

Regarding UGCUAGACAAUUCCACUUC against SLX4, the seed-corrected z-score was -1.39.

Sequence UGUAGGAACACUCAUCACC against KCNA4 showed a seed-corrected z-score of -2.42.

UCUAGGCUCAGGAAGUUCU against AP5S1 yielded a seed-corrected z-score of -1.09.

For the sequence UAUUGUGCAAUUUGGUGGG against KLF13, the seed-corrected z-score is 0.422.

The sequence UCAUUGUUCAAGGUCAUUC against ABTB2 displayed a seed-corrected z-score of 0.182.

UUAGUUCCUGGGUAUCUGC against SNAP47 yielded a seed-corrected z-score of 1.17.

In turn, AAGUUGCUCAGAAACUUGG against WNT9B returned a seed-corrected z-score of -3.07.

For the sequence UUCACGAGUAGAGAUGUGG against ULK4, the seed-corrected z-score came to -0.0896.

For UGCUAUAUCUAGAUGUUCC against RMDN2, the seed-corrected z-score is -0.178.

On to UGAGAUAUGCGACAGAUGG against ACOX2, for which the seed-corrected z-score was found to be -0.67.

UAGGUUGUGACUGGUGGUG against ARID5A yielded a seed-corrected z-score of -3.43.

For AAAAUGAGAACGUAAAGUC against VN1R5, the seed-corrected z-score was -0.139.

The sequence UUAUUGAUGCGUUGAUUUG against CCDC88C returned a seed-corrected z-score of 0.00274.

With UAUUUACCAGGCUCUGUGG against FAM47A, the seed-corrected z-score was 0.667.

UUCGUGUAGACUGACCUUC against LRCH1 came in with a seed-corrected z-score of -9.4.

As for UACCCAUCAAAGCAAUCGC against LTBP1, the seed-corrected z-score worked out at -0.403.

Regarding UUAUGGUCUUGAGGUAAGG against RNF6, the seed-corrected z-score came to 0.418.

As for UCAGCAUCAACAUAAUGCG against TAS2R40, the seed-corrected z-score was -1.07.

Turning to AAUGGUAGAACAUCCCUGC against RIN2, the seed-corrected z-score was determined as -0.24.

UCGGUAUUCAAACCCUUCG against HIRA had a seed-corrected z-score of 0.423.

In the case of UUUCACUCAACCAUCAUUG against HOPX, the seed-corrected z-score amounted to -0.598.

UCAUUGAGAAUUCUCCGGG against NENF registered a seed-corrected z-score of 2.29.

As to UCAGGAUCAAAAUCCAGUC against LTV1, the seed-corrected z-score is -2.94.

AAGCUUCUCAUUAAUGCCC against CYB561A3 had a seed-corrected z-score of -1.26.

UCUUGGAACAGGAUCUUCU against TAOK2 yielded a seed-corrected z-score of -0.173.

UAUUCGUACUCAAACGUGC against SFPQ gave a seed-corrected z-score of -2.1.

For the sequence UUUUAGUCUACGAAGAUCC against ANKIB1, the seed-corrected z-score is -0.435.

UACGCUUUCUCUACAGUAC against ZNF606: the seed-corrected z-score stood at 0.237.

With AAUAGUACCACCAAAGCAC against ELOVL2, the seed-corrected z-score is -0.0356.

As to UCUGAGUCCUCUGUAACCU against MZF1, the seed-corrected z-score was -2.17.

As to UUCUUAUAUGUAGUACGGG against ZNF506, the seed-corrected z-score is -0.657.

For UCCUUGUACACGGCCAGCU against PCED1CP, the seed-corrected z-score was 0.3.

Turning to UUUGCGAUCUUCGAAGCCC against REEP3, the seed-corrected z-score was -0.668.

UUGAGAGUAGAGACUGAGC against MKL2 came in with a seed-corrected z-score of -0.474.
